High-throughput results: PubChem, Paczesny and Yang Labs, IUPUI and University of Michigan
ST2 IL33 inh: IL1RL1 inhibition. AlphaLISA ST2-Fc/biotin-IL-33 interaction, 1 h. inhibition, % for hits at 17 µM. 78,000 compounds, 2.3% hits; in the data active means inhibition above about 30%
Target sequence (Q01638 whole entry, looked up): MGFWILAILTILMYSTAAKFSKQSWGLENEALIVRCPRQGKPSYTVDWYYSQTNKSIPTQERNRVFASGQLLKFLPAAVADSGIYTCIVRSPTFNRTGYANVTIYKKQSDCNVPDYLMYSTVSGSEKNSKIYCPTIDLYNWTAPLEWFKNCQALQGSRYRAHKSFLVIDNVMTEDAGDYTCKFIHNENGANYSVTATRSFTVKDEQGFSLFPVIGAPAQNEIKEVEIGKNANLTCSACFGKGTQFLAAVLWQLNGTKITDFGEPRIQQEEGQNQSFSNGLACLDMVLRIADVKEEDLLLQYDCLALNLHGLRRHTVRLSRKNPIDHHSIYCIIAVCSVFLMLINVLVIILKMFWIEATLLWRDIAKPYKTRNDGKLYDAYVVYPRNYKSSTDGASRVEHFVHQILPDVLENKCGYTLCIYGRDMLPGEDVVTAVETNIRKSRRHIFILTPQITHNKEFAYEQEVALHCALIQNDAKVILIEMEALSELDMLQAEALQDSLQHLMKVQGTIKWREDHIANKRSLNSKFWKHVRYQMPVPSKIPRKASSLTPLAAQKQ
An asterisk follows results filed as active; i = inactive; ! = a repeat was not active. The full list was thinned out, with hits kept by preference.

SMILES	ST2 IL33 inh
COc1cccc(Cn2nc(C(=O)NC3CC3)c3c2CCN(C(=O)c2cccs2)C3)c1	i
Cc1ncc(C(=O)N2CCNC(C(=O)O)C2)c(-c2ccccc2)n1 (stereo not drawn)	i
CCOC(=O)c1nn(C)c2c1CN(C(=O)c1ccc3c(c1)OCO3)CC2	i
O=C(c1ccncc1)N1CCCC(C(F)(F)F)C1 (stereo not drawn)	i
CCc1nc(C)sc1CNC(=O)c1ccc2oc(=O)n(C)c2c1	i
Cc1ccc(N2C(=O)CC(Sc3nc4ccccc4o3)C2=O)cc1 (stereo not drawn)	i
O=C(CC[C@@H]1CNC(=O)[C@@H]2C[C@H](NC(=S)Nc3ccc(Cl)cc3)CN12)NC1CC1	i
O=C1CC(c2ccccc2)CC2=C1C(c1cc(Br)ccc1F)Nc1ccccc1N2 (stereo not drawn)	i
Cc1ccc(-n2c(SCc3cccc(F)c3)nc3c(c2=O)SCC3)cc1	33%*!
CN(Cc1ccccc1)C(=O)C[C@@H]1O[C@H](CNC(=O)N2CCOCC2)[C@@H](O)[C@H]1O	i
COc1ccc(-c2nc3c(n2O)CCc2nonc2-3)cc1	i
CC(=O)[C@]1(O)Cc2c(O)c3c(c(O)c2[C@@H](O[C@H]2C[C@H](N)[C@H](O)[C@H](C)O2)C1)C(=O)c1ccccc1C3=O	34%*
COc1cc([N+](=O)[O-])ccc1N	i
O=C1N[C@H]2C=C[C@@H]1C1C(=O)N(c3ccccc3)C(=O)C12 (stereo partly drawn)	i
COc1cc(C)ccc1OCCOc1c(OC)cccc1OC	i
N#Cc1cc2[nH]c3ccccc3c2n(-c2ccc([N+](=O)[O-])cc2)c1=N	34%*!
C=CCOC(=O)C1=C(C)N=C2SCCC(=O)N2C1c1ccc(OCC)c(OC)c1 (stereo not drawn)	i
O=C(CCS(=O)(=O)c1ccc(Br)s1)N1CCCc2ccccc21	i
O=C(COCc1ccccc1)NCc1cnn2ccccc12	i
COc1ccccc1/C=C/C1=NC(=C\c2cc(Br)cs2)/C(=O)O1	i
C[C@@]12CC[C@@H](C[C@@H]1N)C2	41%*
C(=C\c1nnc(-c2ccccc2)o1)/c1ccccc1	34%*
COc1ccc(Cc2nc3cc(C)c(C)cc3[nH]c2=O)cc1Br	31%*
N#Cc1c(N)n(-c2ccc(Cl)cc2)c2nc3ccccc3nc12	i
O=C(O)CN=C(NS(=O)(=O)c1ccccc1)c1ccc(F)cc1	i
SMILES	ST2 IL33 inh
CCCCOc1ccc(CSCCN)cc1	i
O=[N+]([O-])c1cccc(C2SCCN2S(=O)(=O)c2ccc(F)cc2)c1 (stereo not drawn)	i
CCOc1ccc(C(=O)c2cccc([N+](=O)[O-])c2)cc1	31%*
c1ccc(-c2nc3c(c(N4CCN(Cc5cnc(N6CCCC6)s5)CC4)n2)CCC3)cc1	i
Cc1cccc(C)c1NC(=O)CSc1nnc(-c2ccccc2)c(-c2ccccc2)n1	i
Cc1ccc(-c2nc3cnccn3c2NC2CCCCC2)o1	i
CCOc1cc(C(=O)Nc2cc(-c3nc4ncccc4o3)ccc2C)cc(OCC)c1OCC	37%*
c1ccc(CN2CCC(N3CCN(c4nc(-c5ccccc5)nc5c4CCC5)CC3)C2)cc1 (stereo not drawn)	i
CCOC(=O)c1ccccc1NC(=O)N1CCN(Cc2nc3cccnc3n2-c2cc(C)cc(C)c2)CC1	i
Fc1cccc2c1NC(c1ccc(Br)cc1)C1CC=CC21 (stereo not drawn)	42%*
CCC1CCCCN1C1CC(=O)N(c2ccccc2)C1=O (stereo not drawn)	i
COc1ccccc1NS(=O)(=O)c1ccc2[nH]c(=O)sc2c1	i
CC1CCCN(CC(O)COc2ccc(C3CCCCC3)cc2)C1 (stereo not drawn)	i
CC(C)(C)N1C(=O)c2ccc(S(=O)(=O)c3ccc4c(c3)C(=O)N(C(C)(C)C)C4=O)cc2C1=O	30%*
O=[N+]([O-])c1cc(C=Nc2ccc3c(c2)OCCO3)ccc1Br	i
Cc1ccc(N2CSC3=C(C#N)C(c4ccccc4)CC(=O)N3C2)cc1C (stereo not drawn)	i
COc1ccc(C(=O)Nc2c3c(nn2-c2cccc(Cl)c2)CS(=O)C3)c(OC)c1 (stereo not drawn)	i
O=[N+]([O-])c1cccc(Nc2ccccc2)c1	33%*
COc1ccc(/C=c2\sc3n(c2=O)CN(c2cccc(F)c2)CN=3)cc1OC	i
CC(=O)Nc1ccc(S(=O)(=O)NCc2ccccc2)cc1	i
CCCn1nccc1C(=O)N1CCC(O)(c2ccc3nc(C)ccc3c2)CC1	i
CCOc1ccc(N2CN=c3s/c(=C/c4cccs4)c(=O)n3C2)cc1	i
COc1ccc(CC(=O)Nc2ccc(C)c([N+](=O)[O-])c2)cc1	i
COc1ccc(OC)c(NC(=O)CN2CCCN(Cc3cccc(F)c3)S2(=O)=O)c1	i
Cc1ccc2c(c1)c1c(n2CCC#N)CCN(C)C1	42%*
SMILES	ST2 IL33 inh
COc1ccccc1C1CC(c2ccc(Br)cc2)=NN1S(=O)(=O)c1ccccc1 (stereo not drawn)	i
CC(C)(C)NC(=O)NCCc1nc2cccnc2n1Cc1ccccc1	i
COc1ccc(C(=O)Nc2cccc(NC(=O)c3ccccc3Cl)c2)cc1[N+](=O)[O-]	i
COc1ccc([N+](=O)[O-])cc1NC(=O)c1ccccc1	i
Cc1cc(C=C2C(=O)N(C)C(=O)N(C)C2=O)c(C)n1-c1ccc(Cl)c(Cl)c1	i
O=C1NC(=O)/C(=C/c2ccc(-c3cccc(Cl)c3Cl)o2)N1	i
CC(C)c1[nH]nc2c1C1(CCN(Cc3ccccc3)CC1)C(C#N)=C(N)O2	31%*
O=c1oc(-c2ccccc2)nc2ccc(Cl)cc12	i
COc1cc(OC)c(OC)cc1CN1CCN(c2ccccn2)CC1	i
COc1cccc(NC(=O)N[C@H]2[C@H](O)[C@@H](N3CCN(C(C)=O)CC3)[C@@H]3OC[C@H]2O3)c1	i
O=C1NC2=C(C(=O)c3ccccc32)C(c2ccccc2)N1 (stereo not drawn)	i
Cc1cccc(C2=N/C(=C\c3c(F)cccc3Cl)C(=O)O2)c1	i
CCc1cc2c(=O)c(-c3ccc(Br)cc3)coc2cc1O	i
Cc1ccccc1OCCCCN1CCCCC1	i
O=c1/c(=C/c2cccnc2)sc2n1CN(c1cccc(C(F)(F)F)c1)CN=2	i
Cn1c(CNc2ccccc2)cc(=O)n(C)c1=O	i
CC(C)(C)c1ccccc1OCC(O)CN1CCN(Cc2ccc3c(c2)OCO3)CC1 (stereo not drawn)	97%*
O=C(CN1N=NC2C(=O)N(c3ccccc3)C(=O)C21)Nc1c(Cl)cccc1Cl (stereo not drawn)	i
CC(=O)c1cccc(NC(=O)CN2C(=O)C3C4CCC(C4)C3C2=O)c1 (stereo not drawn)	i
O=c1cc(CN2CCc3[nH]nc(-c4ccc(Cl)cc4)c3C2)nc(C2CC2)[nH]1	i
